Results as given in PubChem BioAssay (EPA / NIEHS).
Active and inactive are the calls of the source. The calls were made as follows: active = hit-call score of the fitted dose curve at least 0.9, where 1 is the maximum; inactive = score below 0.9.

Columns and labels:
[1] = APR_HepG2_StressKinase_1hr: Apredica 1-hour HepG2 Assay for Stress Kinase (AID 2282906); details: HepG2 stress kinase (phospho-c-Jun) imaging, actives raise or lower the signal
Outline: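 High-content imaging of phospho-c-Jun immunostaining (with Hoechst nuclear identification) after a 1 h exposure of HepG2 cells to 10 concentrations from 0.39 to 200 uM, final DMSO 0.5%. Fitted bidirectionally against DMSO.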

[2] = APR_HepG2_NuclearSize_24hr: Apredica 24-hour HepG2 Assay for Nuclear Size (AID 2282907); details: high-content imaging, actives raise or lower the signal
Outline: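 Nuclear size from Hoechst 33342-stained, formaldehyde-fixed HepG2 nuclei imaged by high-content microscopy, after 24 h dosing at ten concentrations from 0.39 to 200 uM in 0.5% DMSO; gain or loss relative to DMSO baseline.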

[3] = APR_HepG2_CellLoss_24hr: Apredica 24-hour HepG2 Assay for Cell Loss (AID 2282908); details: high-content imaging;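 as to AC50: fit in both directions so a hit may be cell loss or gain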
Outline: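 Nuclei stained with Hoechst 33342 after formaldehyde fixation (3.7%) were imaged at 20x to count cells. Exposure lasted 24 hr, at ten concentrations from 0.39 to 200 uM in duplicate, with 0.5% v/v DMSO. Fit bidirectional, relative to DMSO.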

[4] = APR_HepG2_MicrotubuleCSK_24hr: Apredica 24-hour HepG2 Assay for Microtubule CSK Stabilty (AID 2282909); details: HepG2 microtubule cytoskeleton imaging, actives raise or lower the signal
Outline: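 Fixed HepG2 cells were stained for alpha-tubulin and imaged after 24 hr exposure to ten concentrations spanning 0.39–200 uM in 0.5% DMSO. Signal change was fitted in both directions relative to DMSO; taxol was the positive control.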

[5] = APR_HepG2_MitoticArrest_24hr: Apredica 24-hour HepG2 Assay for Mitotic Arrest (AID 2282910); details: high-content imaging, actives raise or lower the signal
Outline: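 HepG2, 24 hr dosing, 0.39–200 uM, 0.5% DMSO final. Formaldehyde-fixed, Triton-permeabilised, anti-phospho-histone H3 plus Hoechst. ArrayScan imaging at 20x; bidirectional fit vs DMSO baseline.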

[6] = APR_HepG2_MitoMembPot_24hr: Apredica 24-hour HepG2 Assay for Mitochondrial Membrane Potential (AID 2282911); details: imaging, actives raise or lower the signal
Outline: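 HepG2 cells exposed 24 h to 0.39–200 uM compounds in duplicate, 0.5% v/v DMSO final. MitoTracker Red CMXRos 250 nM loaded 30 min before formaldehyde fixation; high-content imaging at 20x, bidirectional fit versus DMSO.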

[7] = APR_HepG2_MitoMass_24hr: Apredica 24-hour HepG2 Assay for Mitochondrial Mass (AID 2282912); details: high-content imaging, actives raise or lower the signal
Outline: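 Endpoint is MitoTracker Red CMXRos (250 nM, 30 min, pre-fixation) intensity from 20x high-content imaging, nuclei located by Hoechst. Human HepG2 cells received ten concentrations from 0.39 to 200 uM in 0.5% DMSO for 24 hr, duplicate wells. Bidirectional fit relative to DMSO.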

[8] = APR_HepG2_CellCycleArrest_72hr: Apredica 72-hour HepG2 Assay for Cell Cycle Arrest (AID 2282914); details: high-content imaging, actives raise or lower the signal
Outline: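 HepG2 cells exposed 72 h in duplicate to 0.39–200 uM compound, 0.5% DMSO final. Formaldehyde-fixed, Hoechst 33342-stained nuclei imaged at 20x, six fields per well; DNA content per valid cell quantified by cell-cycle image analysis, bidirectional fit versus DMSO.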

[9] = APR_HepG2_CellLoss_72hr: Apredica 72-hour HepG2 Assay for Cell Loss (AID 2282915); details: high-content imaging
Outline: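 HepG2 cells exposed 72 h to compound at 0.39–200 uM (10 concentrations, duplicate) in 0.5% DMSO. Fixed with 3.7% formaldehyde and Hoechst 33342-stained. Imaged at 20x; nuclear count gives cell number, fitted bidirectionally versus DMSO.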

[10] = APR_HepG2_p53Act_24hr: Apredica 24-hour HepG2 Assay for p53 Activation (AID 2282913); details: high-content imaging, actives raise or lower the signal;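 also: p53 protein immunofluorescence averaged per cell in HepG2 with Hoechst nuclei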
Outline: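 HepG2 cells exposed 24 h to compounds at 0.39–200 uM in duplicate, 0.5% v/v DMSO final; fixed, permeabilized, stained with anti-p53 antibody and Hoechst 33342; fluorescence imaging; bidirectional curve fit versus DMSO.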

CCC(C)(CC)c1cc(NC(=O)c2c(OC)cccc2OC)on1
outcome [1]: inactive
outcome [2]: inactive
outcome [3]: inactive
outcome [4]: inactive
outcome [5]: inactive
outcome [6]: inactive
outcome [7]: inactive
outcome [8]: inactive
AC50 [9]: 66.4 µM (active)

C[C@]12CCC(=O)C=C1CC[C@@H]1[C@@H]2CC[C@]2(C)C(=O)CC[C@@H]12
outcome [2]: inactive
outcome [3]: inactive
outcome [4]: inactive
outcome [5]: inactive
outcome [6]: inactive
outcome [7]: inactive
outcome [10]: inactive
outcome [9]: inactive

O=C(O)C(F)(F)C(F)(F)C(F)(F)C(F)(F)C(F)(F)C(F)(F)C(F)(F)C(F)(F)F
outcome [2]: inactive
AC50 [3]: 104 µM (active)
outcome [4]: inactive
AC50 [5]: 139 µM (active)
outcome [6]: inactive
AC50 [7]: 107 µM (active)
AC50 [10]: 114 µM (active)
outcome [8]: inactive
AC50 [9]: 110 µM (active)

O=S(=O)(O)C(F)(F)C(F)(F)C(F)(F)C(F)(F)F
outcome [2]: inactive
outcome [3]: inactive
outcome [4]: inactive
outcome [5]: inactive
outcome [6]: inactive
outcome [7]: inactive
outcome [10]: inactive
outcome [9]: inactive

C=CC(=O)NCNC(=O)C=C
outcome [2]: inactive
outcome [3]: inactive
outcome [4]: inactive
outcome [5]: inactive
outcome [6]: inactive
outcome [7]: inactive
outcome [10]: inactive
outcome [8]: inactive
outcome [9]: inactive

CCCN(CCC)N=O
outcome [2]: inactive
outcome [3]: inactive
outcome [4]: inactive
outcome [5]: inactive
outcome [6]: inactive
outcome [7]: inactive
outcome [10]: inactive
outcome [8]: inactive
outcome [9]: inactive

Cc1ccc(O)c(C)c1
outcome [2]: inactive
outcome [3]: inactive
outcome [4]: inactive
outcome [5]: inactive
outcome [6]: inactive
outcome [7]: inactive
outcome [10]: inactive
outcome [9]: inactive

O=C(NC(=O)c1cc(F)c(F)cc1Cl)Nc1cc(F)ccc1N1CCC(C(=O)O)CC1
outcome [2]: inactive
outcome [3]: inactive
outcome [4]: inactive
outcome [5]: inactive
outcome [6]: inactive
outcome [7]: inactive
outcome [10]: inactive
outcome [9]: inactive

ClC1=C(Cl)[C@]2(Cl)[C@@H]3[C@@H]4C[C@@H]([C@H]5O[C@@H]45)[C@@H]3[C@@]1(Cl)C2(Cl)Cl
outcome [2]: inactive
AC50 [3]: 31.6 µM (active)
outcome [4]: inactive
outcome [5]: inactive
outcome [6]: inactive
outcome [7]: inactive
outcome [10]: inactive
AC50 [8]: 39.2 µM (active)
AC50 [9]: 34.4 µM (active)

CCOC(=O)C(O)(c1ccc(Cl)cc1)c1ccc(Cl)cc1
AC50 [2]: 72.9 µM (active)
AC50 [3]: 72.3 µM (active)
AC50 [4]: 89.7 µM (active)
AC50 [5]: 70.5 µM (active)
AC50 [6]: 7.9 µM (active)
AC50 [7]: 59.5 µM (active)
AC50 [10]: 82.7 µM (active)
AC50 [9]: 69.6 µM (active)

CCNc1nc(NC(C)C)nc(SC)n1
outcome [1]: inactive
outcome [2]: inactive
outcome [3]: inactive
outcome [4]: inactive
outcome [5]: inactive
outcome [6]: inactive
outcome [7]: inactive
outcome [8]: inactive
outcome [9]: inactive

C=CC(N)=O
outcome [2]: inactive
outcome [3]: inactive
outcome [4]: inactive
outcome [5]: inactive
outcome [6]: inactive
outcome [7]: inactive
outcome [10]: inactive
outcome [9]: inactive

ClC(Cl)=C(c1ccc(Cl)cc1)c1ccc(Cl)cc1
outcome [2]: inactive
AC50 [3]: 55.3 µM (active)
outcome [4]: inactive
AC50 [5]: 60.7 µM (active)
AC50 [6]: 23.2 µM (active)
AC50 [7]: 50.4 µM (active)
AC50 [10]: 57.2 µM (active)
AC50 [8]: 17 µM (active)
AC50 [9]: 50 µM (active)

C1CC2OC2CC1C1CO1 (stereo not drawn)
outcome [2]: inactive
outcome [3]: inactive
outcome [4]: inactive
outcome [5]: inactive
outcome [6]: inactive
outcome [7]: inactive
outcome [10]: inactive
outcome [9]: inactive

CC#Cc1cc(C)nc(Nc2ccccc2)n1
outcome [2]: inactive
outcome [3]: inactive
outcome [4]: inactive
outcome [5]: inactive
outcome [6]: inactive
outcome [7]: inactive
outcome [10]: inactive
AC50 [9]: 69.8 µM (active)

Nn1cnnc1
outcome [2]: inactive
outcome [3]: inactive
outcome [4]: inactive
outcome [5]: inactive
outcome [6]: inactive
outcome [10]: inactive
outcome [8]: inactive
outcome [9]: inactive

c1cc2ccc3cccc4ccc(c1)c2c34
outcome [2]: inactive
outcome [3]: inactive
outcome [4]: inactive
outcome [5]: inactive
AC50 [6]: 92.1 µM (active)
outcome [7]: inactive
outcome [10]: inactive
outcome [9]: inactive

CCC(C)c1cc([N+](=O)[O-])cc([N+](=O)[O-])c1O (stereo not drawn)
outcome [2]: inactive
outcome [3]: inactive
outcome [4]: inactive
outcome [5]: inactive
AC50 [6]: 100 µM (active)
outcome [7]: inactive
outcome [10]: inactive
AC50 [9]: 51 µM (active)

Cc1cc2c3c(c1)C(c1ccccc1)=N[C@@H](NC(=O)c1ccncc1)C(=O)N3CC2
outcome [2]: inactive
outcome [3]: inactive
outcome [4]: inactive
outcome [5]: inactive
outcome [6]: inactive
outcome [10]: inactive
outcome [8]: inactive
AC50 [9]: 90.9 µM (active)

CCC(=O)O[C@H]1CC[C@H]2[C@@H]3CCC4=CC(=O)CC[C@]4(C)[C@H]3CC[C@]12C
outcome [2]: inactive
AC50 [3]: 107 µM (active)
outcome [4]: inactive
AC50 [5]: 116 µM (active)
outcome [6]: inactive
outcome [10]: inactive
outcome [8]: inactive
AC50 [9]: 125 µM (active)

Clc1ccc(C(Cl)(Cl)Cl)cc1
outcome [2]: inactive
outcome [3]: inactive
outcome [4]: inactive
outcome [5]: inactive
outcome [6]: inactive
outcome [10]: inactive
outcome [8]: inactive
outcome [9]: inactive

CCCCCCOC(=O)c1ccccc1C(=O)OCCCCCC
outcome [2]: inactive
AC50 [3]: 97.3 µM (active)
outcome [4]: inactive
outcome [5]: inactive
AC50 [6]: 112 µM (active)
outcome [10]: inactive
AC50 [8]: 109 µM (active)
AC50 [9]: 102 µM (active)

O=C(O)C(F)(F)C(F)(F)C(F)(F)C(F)(F)C(F)(F)C(F)(F)C(F)(F)C(F)(F)C(F)(F)F
AC50 [2]: 130 µM (active)
AC50 [3]: 108 µM (active)
outcome [4]: inactive
AC50 [5]: 106 µM (active)
outcome [6]: inactive
AC50 [7]: 109 µM (active)
AC50 [10]: 97.4 µM (active)
AC50 [8]: 66.8 µM (active)
AC50 [9]: 96 µM (active)

Cc1ccccc1CO[C@@H]1C[C@@]2(C(C)C)CC[C@]1(C)O2
outcome [1]: inactive
outcome [2]: inactive
outcome [3]: inactive
outcome [4]: inactive
outcome [5]: inactive
outcome [6]: inactive
outcome [9]: inactive

CCOP(=S)(OCC)SCSC(C)(C)C
outcome [2]: inactive
outcome [3]: inactive
outcome [4]: inactive
outcome [5]: inactive
AC50 [6]: 0.0494 µM (active)
outcome [7]: inactive
outcome [10]: inactive
outcome [9]: inactive

CN(C)c1nc(=O)n(C2CCCCC2)c(=O)n1C
outcome [1]: inactive
outcome [2]: inactive
outcome [3]: inactive
outcome [4]: inactive
outcome [5]: inactive
outcome [6]: inactive
outcome [7]: inactive
outcome [9]: inactive

Cc1cccc(C)c1N
outcome [2]: inactive
outcome [3]: inactive
outcome [4]: inactive
outcome [5]: inactive
outcome [6]: inactive
outcome [10]: inactive
outcome [8]: inactive
outcome [9]: inactive

Clc1ccc(C(c2ccccc2Cl)C(Cl)(Cl)Cl)cc1 (stereo not drawn)
outcome [2]: inactive
AC50 [3]: 70.5 µM (active)
AC50 [4]: 74.4 µM (active)
AC50 [5]: 69.4 µM (active)
outcome [6]: inactive
AC50 [7]: 65.7 µM (active)
AC50 [10]: 75.5 µM (active)
AC50 [9]: 70.6 µM (active)

Oc1ccc(Cl)cc1Cl
outcome [2]: inactive
outcome [3]: inactive
outcome [4]: inactive
outcome [5]: inactive
outcome [6]: inactive
outcome [7]: inactive
outcome [10]: inactive
outcome [8]: inactive
outcome [9]: inactive

CCSC(=O)N(CC)C1CCCCC1
outcome [1]: inactive
outcome [2]: inactive
outcome [3]: inactive
outcome [4]: inactive
outcome [5]: inactive
outcome [6]: inactive
outcome [8]: inactive
outcome [9]: inactive
